AmpC inh detg: inhibitors of E. coli AmpC beta-lactamase with detergent; AmpC hydrolysis of nitrocefin, absorbance 480 nm, 0.01% Triton; AID 485294; Potency, µM (titrated, usually from 114 µM), without a hit: top-dose activity change, negative = inhibition, usual class: inhibitors; actives 0.041% (n = 370,000); P00811;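 note: potency is the fitted concentration of half-maximal effect; 0% = no-compound wells and -100% = no-enzyme wells; nearly all actives have a fitted effect of over 25% in size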
Target sequence (P00811 whole entry, looked up): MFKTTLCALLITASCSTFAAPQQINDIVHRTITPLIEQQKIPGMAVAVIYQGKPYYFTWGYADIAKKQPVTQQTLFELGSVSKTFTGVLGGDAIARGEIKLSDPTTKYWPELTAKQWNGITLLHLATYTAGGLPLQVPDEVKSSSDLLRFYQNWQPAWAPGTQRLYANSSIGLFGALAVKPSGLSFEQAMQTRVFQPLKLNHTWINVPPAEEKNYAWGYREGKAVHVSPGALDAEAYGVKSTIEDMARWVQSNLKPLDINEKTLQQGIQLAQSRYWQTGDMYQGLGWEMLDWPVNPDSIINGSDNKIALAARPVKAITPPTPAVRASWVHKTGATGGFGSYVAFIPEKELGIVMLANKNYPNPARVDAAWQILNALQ
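AmpC (5.3 nM in the dispensed reagent) in 20 mM phosphate pH 7.0 with 0.01% (detergent screen) or 0.0001% Triton X-100 was preincubated with compounds for 15 min at room temperature. Nitrocefin was then added from an 800 uM solution, and hydrolysis was followed at 480 nm.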
Shiga inhibitor: inhibitors of Shiga toxin in Vero cells | inhibition, % at 38.7 µM | AID 2315 | actives 9.2% (n = 290,000) | Vero cells, Shiga toxin protein synthesis inhibition reporter; in the data active = inhibition mostly above about 28%, no sharp cut-off; inactive = mostly below about 43%; note: 0% is about no effect
AmpC no deterg: inhibitors of E. coli AmpC beta-lactamase without detergent; P00811; actives 0.52% (n = 330,000); Potency, µM (titrated, usually from 57.1 µM), inactives show at the top dose activity change, negative = inhibition, usual class: inhibitors; AmpC nitrocefin hydrolysis, absorbance 480 nm, 0.0001% Triton; AID 485341;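 note: potency is the fitted concentration of half-maximal effect; plate controls were no compound for no effect and no enzyme for full effect; nearly all actives have a fitted effect of over 20% in size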
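AmpC (5.3 nM in the dispensed reagent) in 20 mM phosphate pH 7.0 with 0.01% (detergent screen) or 0.0001% Triton X-100 was preincubated with compounds for 15 min at room temperature. Nitrocefin was then added from an 800 uM solution, and hydrolysis was followed at 480 nm.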
AMA1-RON2 inh: disrupts binding of P. falciparum AMA1 to RON2; AlphaScreen AMA1-biotinylated RON2 peptide binding; Potency, µM (series often up to 58.2 µM), inactives show top-dose activity change, negative = inhibition, most hits filed as inhibitors; actives 0.2% (n = 360,000);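 note: potency is the fitted concentration of half-maximal effect; 0% = vehicle wells and -100% = peptide control; nearly all actives have a fitted effect of over 45% in size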
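AMA1 (3D7) with his tag at 25 nM final met compounds first, then biotinylated RON2 peptide at 25 nM; detection used donor plus acceptor beads, 10 µg/mL apiece, read by AlphaScreen after 30 min at room temperature.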
Cycloheximide cs: affects cycloheximide protein synthesis inhibition readout, counter-screen; cell reporter, cycloheximide protein synthesis inhibition counterscreen; max response, %; actives 12% (n = 300,000); AID 2314; in the data active = max response mostly above about 13%, no sharp cut-off; inactive = mostly below about 14%; note: read at 38.3 µM for the half of the compounds with a filed dose; 0% is about no effect
SARS PLP yeast: inhibitors of SARS-CoV papain-like protease in yeast; S. cerevisiae expressing SARS-CoV PLpro, growth rescue; actives 0.19% (n = 330,000); Potency, µM (highest dose often 32.9 µM), for inactives: at the highest dose activity, positive = growth rescue, actives largely listed as activators; calls by dose curve; note: potency is the fitted concentration of half-maximal effect; 0% is about no effect; nearly all actives have a fitted effect of over 55% in size
Starred values were filed as active, the others as inactive; ? = inconclusive; . = no result shown; + = active, no number; [ ] = remark or other dose. The sample as a whole holds a higher share of hits than the screen did. Unless noted, calls come from the whole dose curve; as a rule, active = well fitted curve in the direction sought with a large enough effect; inconclusive = small, poorly fitted or top-dose-only effect, or another doubt; inactive = no such curve, though single readings can be large; an effect the other way counts as inactive or inconclusive.

SMILES | AmpC inh detg | Shiga inhibitor | AmpC no deterg | AMA1-RON2 inh | Cycloheximide cs | SARS PLP yeast
Cc1ccc(F)cc1NC(=O)CCOc1ccccc1 | -3% | 4 | -1%[11.4 µM] | -15% | 2 | 1%
COC(=O)C1=C(c2ccccc2)C[C@@H]2CC[C@H]1N2C(=O)NCc1ccc(F)cc1 | . | . | . | 6% | . | .
OCCC1CN(Cc2cnc(-c3ccc(Cl)cc3)nc2)CCN1C1CCCCC1 (stereo not drawn) | 1% | 28* | 83% | -2% | 16* | 0%
C/C(=N\Nc1ccc(C)c(Cl)c1)c1cccnc1 | 0% | 89* | -3% | -11% | 41* | -7%
O=Nc1[nH]c(=O)c(/C=C(\O)c2ccccc2)nc1NO | 1% | 62* | -18% | 33% | 59* | 0%
Cc1cccc2sc(NC(=O)c3ccc(OCC4CCCO4)cc3)nc12 (stereo not drawn) | -1% | 100* | 5% | -6% | 46* | 0%
CC(=O)OCC(=O)NCCCOc1cccc(CN2CCCCC2)c1 | . | . | . | -16% | . | .
COC(C(=O)NC1CCCCCCC1)c1ccccc1 (stereo not drawn) | -15% | 10 | 0% | -18% | 3 | -18%
COc1ccc(-c2csc(NC(=O)Cc3ccccc3)n2)cc1OC | 0% | 16 | -1% | -6% | 21 | 6%
CC1CCCC(C)N1C(=O)C1CC(c2ccc(F)cc2)=NO1 (stereo not drawn) | -5% | 48* | -7% | 10% | 20* | 2%
COC(=O)c1ccccc1NC(=O)c1cnc2sc(N3CCOCC3)nn2c1=O | -6% | . | . | . | . | .
CN1CCN(C2Cc3ccccc3Sc3cc(C(F)(F)F)ccc32)CC1 (stereo not drawn) | . | . | . | -10% | . | .
Nc1cccc(NC(=O)c2ccco2)c1 | -4% | 16 | -16% | -8% | 8.1* | 1%
c1ccc(CSc2nnc3ccc(-c4ccncc4)nn23)cc1 | ? | 16 | -8% | 15% | 7 | 2%
CCOC(=O)Cn1c(=O)oc2cc(S(=O)(=O)NC3CCCCC3)ccc21 | -10% | 2 | -2% | -3% | -1 | 1%
Cc1ccc(NC(=O)OCCNC(=O)OC(C)C)cc1 | 0% | 81* | -3% | 6% | 42* | 9%
CCCn1c(SCC(=O)c2ccc3c(c2)OCCO3)n[nH]c1=O | ? | 62* | -14% | 7% | 30* | 0%
O=C(CNC(=O)c1ccccc1F)c1ccccc1 | 4% | 42 | -9% | 7% | 34* | -10%
CN(C)S(=O)(=O)c1cccc(-c2csc(N/N=C/c3ccco3)n2)c1 | 3% | 22 | -43% | 9% | 14* | 0%
O=C(Nc1ccc(Br)cc1)N1C[C@H]2C[C@@H](C1)c1cccc(=O)n1C2 | -7% | -8 | -16% | -4% | -2 | ?
COC(=O)CN1C(=O)[C@H]2[C@@H](c3ccc(C)o3)N3C(=O)CN(Cc4ccc(-c5ccccc5)cc4)C(=O)[C@@]3(C)[C@H]2C1=O | -4% | -5 | 256% | -2% | -1 | -5%
COC(=O)c1c(NC(=O)CN(C)CC(=O)Nc2ccc(C)cc2)sc2c1CCC(C)C2 (stereo not drawn) | 5% | . | -4% | 75% | . | 2%
Cn1ncc(Cl)c1C(=O)Nc1ccc2c(c1)OCO2 | -4% | 47 | -2% | -13% | 21* | 3%
O=C(OCC(=O)c1ccco1)c1ccc2ncsc2c1 | ? | 58 | -20% | -13% | 29* | -4%
CCCn1c(SCc2nc(N)nc(N3CCCCC3)n2)nc2c1c(=O)n(C)c(=O)n2C | -4% | -18 | -40% | -6% | -6 | -10%
SMILES | AmpC inh detg | Shiga inhibitor | AmpC no deterg | AMA1-RON2 inh | Cycloheximide cs | SARS PLP yeast
Cc1ccccc1/C=N/NC(=O)Cn1cnc([N+](=O)[O-])n1 | 3% | -12 | -18% | 7% | -2 | 4%
COc1cc2c(cc1OC)-c1nnc(-c3cccs3)n1C1(CCCC1)C2 | 3% | -11 | -9% | -4% | -4 | 0%
Cc1nc([N+](=O)[O-])c(Br)n1CC(=O)c1cccc([N+](=O)[O-])c1 | 3% | -12 | -21% | -8% | 8 | -2%
COc1ccc(C(=O)N2CCCC(c3nc(-c4ccc(C)o4)no3)C2)cc1OC (stereo not drawn) | 0% | 26 | 47% | -12% | 7 | 6%
Cc1ccc(C(=O)Nc2nnc(SCC(=O)N3CCCc4ccccc43)s2)cc1 | 1% | 49* | -17% | -1% | 33* | -30%
COCCn1c(SCC(=O)c2ccc3c(c2)OCCO3)nnc1-c1ccoc1C | -14% | 105* | 1% | 6% | 111* | 6%
